PubChem BioAssay (EPA / NIEHS)
Inconclusive results are not listed. Activity calls are given as the source filed them. The calls were made as follows, unless noted: active = hit-call score of the fitted dose curve at least 0.9, where 1 is the maximum; inactive = score below 0.9.

Assays:
[1] = ACEA_ER_80hr: ACEA Biosciences xCELLigence Real-Time Cell Analysis on Estrogen Receptor Agonism for Proliferation (AID 2282667; active = hit-call score of the fitted dose curve at least 0.9, where 1 is the maximum); conditions: T47D proliferation, impedance (xCELLigence), 80 h
Outline: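 Real-time impedance growth kinetics of human T-47D breast cells read 80 h after dosing, gain-of-signal fitted relative to DMSO. Compounds: 1:4 serial series, top final concentration 100 uM, n = 2.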

[2] = APR_HepG2_CellCycleArrest_24hr: Apredica 24-hour HepG2 Assay for Cell Cycle Arrest (AID 2282905); conditions: imaging, actives raise or lower the signal;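 also: cell cycle arrest scored as ratio of 2N to 4N nuclear DNA content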
Outline: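 Cell cycle arrest is scored from nuclear DNA content measured by high-content imaging of Hoechst 33342-stained HepG2 cells following 24-hour treatment at ten concentrations up to 200 uM, with DMSO as baseline.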

[3] = APR_HepG2_NuclearSize_24hr: Apredica 24-hour HepG2 Assay for Nuclear Size (AID 2282907); conditions: high-content imaging, actives raise or lower the signal
Outline: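 Compounds in DMSO (final 0.5%) were added to human HepG2 hepatoma cells at ten concentrations up to 200 uM for 24 hr. Fixed nuclei were stained with Hoechst 33342, and nuclear diameter was quantified from automated images.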

[4] = APR_HepG2_CellLoss_24hr: Apredica 24-hour HepG2 Assay for Cell Loss (AID 2282908); conditions: high-content imaging;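 as to AC50: fit in both directions so a hit may be cell loss or gain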
Outline: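 Cell number is quantified by fluorescence imaging of Hoechst 33342-stained nuclei following dosing at 0.39–200 uM in 0.5% DMSO. Curves are fitted in both directions from the DMSO baseline.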

[5] = APR_HepG2_MitoticArrest_24hr: Apredica 24-hour HepG2 Assay for Mitotic Arrest (AID 2282910); conditions: high-content imaging, actives raise or lower the signal
Outline: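 HepG2 cells, 24 h exposure at 0.39-200 uM (10 concentrations, duplicate, 0.5% DMSO). Fixed, stained for phospho-histone H3 with Hoechst; imaged by high-content microscopy, bidirectional fit versus DMSO.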

[6] = APR_HepG2_MitoMembPot_24hr: Apredica 24-hour HepG2 Assay for Mitochondrial Membrane Potential (AID 2282911); conditions: imaging, actives raise or lower the signal
Outline: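 Mitochondrial membrane potential imaged via MitoTracker Red CMXRos (250 nM, 30 min pre-fixation) in fixed HepG2 cells with Hoechst nuclear identification. Ten concentrations 0.39–200 uM, 24 h treatment, 0.5% DMSO; CCCP as positive control.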

[7] = APR_HepG2_MitoMass_24hr: Apredica 24-hour HepG2 Assay for Mitochondrial Mass (AID 2282912); conditions: high-content imaging, actives raise or lower the signal
Outline: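 The liver line HepG2 was dosed in duplicate across a 0.39–200 uM series, with final DMSO held at 0.5% v/v, and harvested at 24 hr. High-content imaging measured mitochondrial dye staining.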

[8] = APR_HepG2_p53Act_24hr: Apredica 24-hour HepG2 Assay for p53 Activation (AID 2282913); conditions: high-content imaging, actives raise or lower the signal;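 also: p53 protein immunofluorescence averaged per cell in HepG2 with Hoechst nuclei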
Outline: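 Fluorescence imaging of formaldehyde-fixed HepG2 cells labelled for p53 and with Hoechst, 24 h after dosing (0.39–200 uM, duplicate wells, 0.5% v/v DMSO). Signal fitted in both directions relative to DMSO.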

[9] = APR_HepG2_CellCycleArrest_72hr: Apredica 72-hour HepG2 Assay for Cell Cycle Arrest (AID 2282914); conditions: high-content imaging, actives raise or lower the signal
Outline: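 Read-out: nuclear DNA content from Hoechst 33342 high-content imaging (20x, six fields/well) after 3.7% formaldehyde fixation, fitted bidirectionally against DMSO. Treatment was 72 h in HepG2, ten concentrations 0.39–200 uM, duplicate, 0.5% DMSO.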

[10] = APR_HepG2_CellLoss_72hr: Apredica 72-hour HepG2 Assay for Cell Loss (AID 2282915); conditions: high-content imaging
Outline: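 HepG2 cells exposed 72 h to compound at 0.39–200 uM (10 concentrations, duplicate) in 0.5% DMSO. Fixed with 3.7% formaldehyde and Hoechst 33342-stained. Imaged at 20x; nuclear count gives cell number, fitted bidirectionally versus DMSO.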

[11] = APR_HepG2_P-H2AX_72hr: Apredica 72-hour HepG2 Assay for H2AX Phosphorylation (AID 2282916); conditions: imaging, actives raise or lower the signal;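 also: phospho-histone H2A.x immunostain intensity per cell marking DNA damage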
Outline: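 Following 72 hr treatment with 0.39–200 uM compound, HepG2 cells were formaldehyde-fixed, permeabilized and stained for phospho-H2A.x; signal was measured by high-content imaging and fitted bidirectionally against DMSO controls.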

[12] = APR_HepG2_MitoMembPot_72hr: Apredica 72-hour HepG2 Assay for Mitochondrial Membrane Potential (AID 2282917); conditions: imaging, actives raise or lower the signal
Outline: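 HepG2 cells dosed 72 hr with compound at 0.39–200 uM in duplicate, 0.5% v/v DMSO final. Mitochondria stained with 250 nM MitoTracker Red CMXRos for 30 min before formaldehyde fixation, imaged by high-content fluorescence; bidirectional fit versus DMSO.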

[13] = APR_HepG2_MitoticArrest_72hr: Apredica 72-hour HepG2 Assay for Mitotic Arrest (AID 2282918); conditions: high-content imaging, actives raise or lower the signal
Outline: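 High-content imaging of fixed human HepG2 cells after 72 h compound exposure (0.39–200 uM, duplicates, 0.5% DMSO); mitotic arrest scored from phospho-histone H3 and nuclear Hoechst staining relative to DMSO.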

[14] = APR_HepG2_MicrotubuleCSK_72hr: Apredica 72-hour HepG2 Assay for Microtubule CSK Stabilty (AID 2282919); conditions: HepG2 microtubule cytoskeleton, high-content imaging, actives raise or lower the signal
Outline: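 HepG2 cells were exposed 72 hr to compound at 0.39–200 uM in duplicate (0.5% DMSO final), then fixed and permeabilized. Alpha-tubulin immunofluorescence was imaged by high-content microscopy, with bidirectional fitting against DMSO and taxol as positive control.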

[15] = APR_HepG2_P-H2AX_24hr: Apredica 24-hour HepG2 Assay for H2AX Phosphorylation (AID 2282920); conditions: high-content imaging, actives raise or lower the signal
Outline: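 High-content imaging of phospho-histone H2A.x immunofluorescence, nuclei counterstained with Hoechst 33342, in fixed HepG2 cells. Compounds ran 0.39–200 uM in duplicate for 24 h, final DMSO 0.5%. Signal change fitted both directions against DMSO.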

[16] = APR_HepG2_StressKinase_72hr: Apredica 72-hour HepG2 Assay for Stress Kinase (AID 2282921); conditions: HepG2 stress kinase (phospho-c-Jun) imaging, actives raise or lower the signal
Outline: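 Fluorescence intensity of Cy3-tagged anti-phospho-c-Jun antibody, quantified per cell from Hoechst-defined nuclei across six images per well, served as the read-out following 72 h exposure (0.39–200 uM, 0.5% v/v DMSO).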

[17] = APR_HepG2_StressKinase_24hr: Apredica 24-hour HepG2 Assay for Stress Kinase (AID 2282922); conditions: HepG2 stress kinase (phospho-c-Jun) imaging, actives raise or lower the signal
Outline: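 HepG2 cells exposed 24 h to 0.39–200 uM compound in duplicate (0.5% v/v DMSO final). Cells fixed in 3.7% formaldehyde, permeabilized and immunostained for phospho-c-Jun; read by high-content fluorescence imaging, fitted bidirectionally against DMSO.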

[18] = APR_HepG2_p53Act_72hr: Apredica 72-hour HepG2 Assay for p53 Activation (AID 2282923); conditions: high-content imaging, actives raise or lower the signal;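 also: average cellular p53 protein immunofluorescence intensity in HepG2 cells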
Outline: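 HepG2 monolayers receive test compounds in duplicate at ten concentrations (0.39 through 200 uM) for 72 hr. They are then formaldehyde-fixed, antibody-labelled for p53, Hoechst-stained and imaged, with activity fitted bidirectionally versus DMSO.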

[19] = APR_HepG2_MitoMass_72hr: Apredica 72-hour HepG2 Assay for Mitochondrial Mass (AID 2282924); conditions: high-content imaging, actives raise or lower the signal;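 also: MitoTracker Red CMXRos stain intensity per cell imaged as mitochondrial mass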
Outline: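 HepG2 cells dosed 72 hr at 0.39–200 uM (0.5% DMSO), in duplicate. MitoTracker Red CMXRos 250 nM loaded 30 min before formaldehyde fixation; high-content fluorescence imaging, bidirectional fit versus DMSO.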

[20] = APR_HepG2_MicrotubuleCSK_24hr: Apredica 24-hour HepG2 Assay for Microtubule CSK Stabilty (AID 2282909); conditions: HepG2 microtubule cytoskeleton imaging, actives raise or lower the signal
Outline: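 Steps: dose HepG2 for 24 h (0.39–200 uM, 0.5% DMSO); fix 30 min in 3.7% formaldehyde at room temperature; permeabilize; stain alpha-tubulin 60 min; image microtubule cytoskeleton at 20x. Signal change fitted in both directions relative to DMSO.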

Measured: AC50

C=CN1CCCC1=O
inactive: [1] | [2] | [3] | [4] | [5] | [6] | [7] | [8] | [9] | [10] | [11] | [12] | [13] | [14] | [15] | [16] | [17] | [18] | [19]

CCN(CC)C(=S)SSC(=S)N(CC)CC
active: [4] 50.6 µM | [5] 25.2 µM | [7] 26.1 µM | [8] 4.83 µM | [9] 3.04 µM | [10] 22.9 µM | [11] 27.1 µM | [12] 37.4 µM | [13] 23.5 µM | [15] 7.04 µM | [16] 31 µM | [17] 87.4 µM | [18] 12 µM | [19] 14.4 µM
inactive: [1] | [2] | [3] | [6]

CCCCCCOC(=O)CC(CC(=O)OCCCCCC)(OC(=O)CCC)C(=O)OCCCCCC
active: [1] 50 µM
inactive: [2] | [3] | [4] | [20] | [5] | [6] | [7] | [9] | [10] | [11] | [13] | [15] | [16] | [17] | [19]

CCCCCOC(C)=O
inactive: [1] | [2] | [3] | [4] | [20] | [5] | [6] | [7] | [9] | [10] | [11] | [13] | [15] | [16] | [17] | [19]

CCCCCCCCCC
inactive: [1] | [2] | [3] | [4] | [5] | [6] | [7] | [8] | [9] | [10] | [11] | [12] | [13] | [15] | [16] | [17] | [18] | [19]

OC(CCl)CCl
inactive: [1] | [2] | [3] | [4] | [5] | [6] | [7] | [8] | [9] | [10] | [11] | [13] | [14] | [15] | [16] | [17] | [18] | [19]

CCCC(CCC)C(=O)O
inactive: [1] | [2] | [3] | [4] | [20] | [5] | [6] | [7] | [9] | [10] | [11] | [12] | [13] | [14] | [15] | [16] | [17] | [19]

CCOC(N)=O
inactive: [1] | [2] | [3] | [4] | [5] | [6] | [7] | [8] | [9] | [10] | [11] | [13] | [15] | [16] | [17] | [18] | [19]

O=S1(=O)CCCO1
inactive: [1] | [2] | [3] | [4] | [5] | [6] | [7] | [8] | [9] | [10] | [11] | [12] | [13] | [14] | [15] | [16] | [17] | [18] | [19]

CCCCCCCC/C=C\CCCCCCCC(=O)OC[C@@H](O)[C@H]1OC[C@H](O)[C@H]1O
inactive: [1] | [2] | [3] | [4] | [5] | [6] | [7] | [8] | [9] | [10] | [11] | [13] | [15] | [16] | [17] | [18] | [19]

Cc1ncc([C@@H](CCCCCCc2ccc3c(n2)NCCC3)CC(=O)O)cn1
active: [5] 0.0392 µM | [7] 0.18 µM | [10] 0.944 µM | [11] 0.0391 µM | [13] 0.0971 µM | [14] 534 nM | [15] 0.0459 µM
inactive: [1] | [2] | [3] | [4] | [20] | [6] | [9] | [12] | [16] | [17] | [19]

O=c1[nH]cnc2c1ncn2[C@H]1CC[C@@H](CO)O1
active: [6] 39 nM
inactive: [1] | [2] | [3] | [4] | [20] | [5] | [7] | [9] | [10] | [11] | [13] | [15] | [16] | [17] | [19]

CC(=O)c1ccccc1
inactive: [1] | [2] | [3] | [4] | [5] | [6] | [7] | [8] | [9] | [10] | [11] | [12] | [13] | [15] | [16] | [17] | [18] | [19]
